The panel holds about 83,000 compounds, 20% with a hit somewhere; the sample as a whole holds those more often.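 The endpoint reported here, percent growth, reads 100 for growth as untreated, 0 for no net growth and -100 for all cells dead.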 Calls of active or inactive are those of the source.
tested on: ACHN renal; experiment: NCI-60 one-dose screen, 48 h (100 = growth as untreated, 0 = no growth, -100 = all killed); conditions: 10 µM unless noted
Description: Growth inhibition of the ACHN human tumor cell line is measured as a screen for anti-cancer activity. Cells are grown in 96 well plates and exposed to the test compound for 48 hours. Compounds are tested at a single concentration, which is 10^-5 M for most compounds. The reported endpoint is percent growth (GI% or GIPRCNT), where numbers from 0 - 100% represent growth inhibition, and numbers from -100% - 0 represent cell death. For example, a value of 40 represents 60% growth inhibition. A value of 0 means no net growth occurred over the course of the experiment. A value of -40 indicates 40% of cells at the beginning of the experiment died by the end of the experiment. A value of -100 means all cells are dead at the end of the experiment.
NCI-60 Human Tumor Cell Lines Screen was performed using the standard one-dose NCI protocol, which is described in more detail at https://dtp.cancer.gov/discovery_development/nci-60/default.htm.
Compounds with GIPRCNT values below 10 were considered active. Activity score was based on GIPRCNT using the following formula: […]
Score is 0 for GIPRCNT values of 100 or above, 50 for GIPRCNT values of 0, and 100 for GIPRCNT values of -100.

Which growth does the source give for `S=P(Nc1ccccc1)(Nc1ccccc1)c1ccccc1` here?
Its growth is 102% (inactive).

`O=C1NC2(CCNCC2)Nc2ccccc21` was tested. Which growth did it give?
Its growth is 110% (inactive).

With `O=C(O)C1[O][Sb][O]C1C(=O)O` (stereo not given) as the compound, how does the growth read?
Its growth is 106% (inactive).

For `CCOC(=O)C1(c2ccccc2)CCN(CC(=O)c2ccc(NC(C)=O)cc2)CC1`, which growth is on record?
Its growth is 96% (inactive).

For `CNC(=O)Oc1ccccc1`, which growth is on record?
Its growth is 105% (inactive).

`CC(=O)O[C@H]1CC[C@H]2[C@@H]3CC[C@H]4CC=C(C)C[C@]4(C)[C@H]3CC[C@]12C` was tested. Which growth did it give?
The growth was 96.5% (inactive).

Which growth does the source give for `CC1(C)N=C(N)N=C(N)N1c1ccc(CCCCc2ccc(S(=O)(=O)F)cc2)cc1` here?
Its growth is 39.2% (inactive).

How did the growth turn out when `Cc1cccc(N=C2c3cc([N+](=O)[O-])ccc3-c3c2cc([N+](=O)[O-])cc3[N+](=O)[O-])c1` was run?
The growth was 59.3% (inactive).

How did the growth turn out when `Cc1cc(NC(=O)/C=C/c2ccc([N+](=O)[O-])cc2)ccc1S(=O)(=O)F` was run?
Its growth is 105% (inactive).

How did the growth turn out when `ClCCN(CCCl)c1ccc(/C=C\c2ccnc3ccccc23)cc1` was run?
The growth was 76% (inactive).

With `CCOP(=O)(OCC)Oc1ccc(Sc2ccc(OP(=O)(OCC)OCC)cc2)cc1` as the compound, how does the growth read?
The growth was 115% (inactive).

With `CC[C@@H](C)/C=C(C)/C=C/C(=O)c1c(O)c(-c2ccc(O)cc2)cn(O)c1=O` as the compound, how does the growth read?
Its growth is 0.29% (active).

How did the growth turn out when `C1CNC2CCCC2C1` (stereo not given) was run?
Its growth is 103% (inactive).

`C[CH2][Pb]([CH2]C)([CH2]C)[O]C(=O)COC` was tested. Which growth did it give?
The growth was 12.7% (inactive).

For `Oc1ccccc1OB(Oc1ccccc1O)N(CCCl)CCCl`, which growth is on record?
Its growth is 86.1% (inactive).

With `CO[C@@H](c1ccccc1Cl)[C@H](C)OC(N)=O` as the compound, how does the growth read?
The growth was 99.6% (inactive).

How did the growth turn out when `O=[As]c1ccc(C(=O)c2ccc(Oc3ccccc3)cc2)cc1` (stereo not given) was run?
Its growth is -100% (active).

With `COc1cccc2c1C(=O)c1c(O)c3c(c(O)c1C2=O)CC(O)(/C(C)=N/NC(=O)CCC(=O)N/N=C(\C)C1(O)Cc2c(O)c4c(c(O)c2C(OC2CC(N)C(O)C(C)O2)C1)C(=O)c1c(OC)cccc1C4=O)CC3OC1CC(N)C(O)C(C)O1` (stereo not given) as the compound, how does the growth read?
The growth was -34.9% [5 µM] (active).

`CNC(=O)Oc1cc(C(C)C)ccc1Sc1ccc(C(C)C)cc1OC(=O)NC` was tested. Which growth did it give?
Its growth is 81.6% (inactive).

With `COc1cc(C2(C#N)CCN(C)CC2)cc(OC)c1OC` as the compound, how does the growth read?
Its growth is 98.5% (inactive).

`N#CC(C#N)=Cc1ccc2ccccc2c1` was tested. Which growth did it give?
Its growth is 107% (inactive).

`CCN(CC)c1ccc(C=C2C(=O)NC(=S)NC2=O)cc1` was tested. Which growth did it give?
The growth was 95.7% (inactive).

With `Oc1c(Br)cc(Br)cc1Br.[Cu+2]` as the compound, how does the growth read?
The growth was 105% (inactive).

With `O=C1NC(=O)C(Cc2ccccc2)(Cc2ccccc2)C(=O)N1` as the compound, how does the growth read?
The growth was 114% (inactive).

For `O=C1NC(=O)C(=Cc2cn(Cc3ccccc3)c3ccccc23)C(=O)N1`, which growth is on record?
Its growth is 92.7% (inactive).

Which growth does the source give for `CN1CCN(C(=O)COc2ccc(/C=C3\CC4C5CC=C6CC(Cl)CCC6(C)C5CCC4(C)C3=O)cc2)CC1` (stereo not given) here?
The growth was 80.1% (inactive).

How did the growth turn out when `OB([O][Hg][c]1ccccc1)[O][Hg][c]1ccccc1` was run?
Its growth is -95.6% (active).

Which growth does the source give for `Oc1ccc2c3c1O[C@H]1c4[nH]c5ccccc5c4C[C@@]4(O)C(C2)N(CC2CC2)CC[C@]314` here?
Its growth is 89.7% (inactive).

`COc1c(O)c2c3c(c1OC)-c1ccccc1CC3N(C)CC2` (stereo not given) was tested. Which growth did it give?
Its growth is 105% (inactive).

With `CC(C)OC(=S)[S-].[Au+].c1ccc([PH+](c2ccccc2)c2ccccc2)cc1` as the compound, how does the growth read?
Its growth is 0.723% (active).

With `COc1ccc(NP2(=O)OCC(C)(N)CO2)cc1` (stereo not given) as the compound, how does the growth read?
The growth was 96.6% (inactive).

How did the growth turn out when `Nc1cccc2c1Oc1ccccc1O2` was run?
Its growth is 99.2% (inactive).

`Oc1ccc(O)c2c1C1(Cl)C(Cl)=C(Cl)C2(Cl)C1(Cl)Cl` was tested. Which growth did it give?
The growth was 48.2% (inactive).

For `CCCCCN(CCCCC)CC(O)c1ccc(C)c(Cl)c1` (stereo not given), which growth is on record?
The growth was 92.7% (inactive).

For `O=C(O)c1[nH]c(=O)[nH]c(=O)c1F`, which growth is on record?
Its growth is 77% (inactive).

With `C[C@]12C[C@H](O)[C@H]3[C@@H](CCC4=CC(=O)CC[C@@]43C)[C@@H]1CC[C@@H]2O` as the compound, how does the growth read?
The growth was 101% (inactive).

With `CC(CC(C#N)(c1ccccc1)c1ccccc1)N1CCOCC1` (stereo not given) as the compound, how does the growth read?
Its growth is 102% (inactive).

How did the growth turn out when `C=CCc1ccc(OC(=O)Cc2ccccc2)c(OC)c1` was run?
The growth was 110% (inactive).

`COc1cc(CNCCc2ccc(Cl)cc2)cc(OC)c1O` was tested. Which growth did it give?
Its growth is 75.6% (inactive).

Which growth does the source give for `COc1ccc(/C=C\c2cc(OC)c(OC)c(OC)c2)cc1N/C=C\C(=O)c1c[nH]c2ccccc12` here?
Its growth is 15% (inactive).

Source: PubChem BioAssay (NCI)
